# Measurements reported in PubChem BioAssay (Tox21).
# Results filed as inconclusive are left out. Values without a mark were called inactive. Calls of active or inactive are those of the source. Calls come from the whole dose curve; as a rule, active = well fitted activation curve with a large enough effect in the repeat runs; inconclusive = weak or mixed curves; inactive = flat fitted curve, though single readings scatter.
# Experiment: A CellTox Green Cytotoxicity Assay to monitor cytotoxicity in HEK293 cells - 32 hour (AID 1224881); note: nearly all actives have a fitted effect of over 40% in size
# Conditions: CellTox Green fluorescence; series mostly up to 76.8 µM; cytotoxicity increase: at the top concentration
# Text: National Center for Advancing Translational Sciences [NCATS]
# NIH Chemical Genomics Center [NCGC]
# U.S. Environmental Protection Agency [EPA]
# National Institutes of Environmental Health Sciences [NIEHS]
# National Toxicology Program [NTP]
# Cell-based models are critical for drug discovery. Determining the natural cytotoxic effects resulting from test compounds is an essential research activity. A CellTox Green Cytotoxicity Assay to monitor cytotoxicity in real time of continues cell culture during 40 hours of the compound treatment was used to screen Tox21 10K library compounds in Hek293 cells. CellTox Green Cytotoxicity Assay is a nonlytic, homogeneous, biofluorescent method to measure cytotoxicity in cell culture after experimental manipulation. The assay system uses a proprietary asymmetric cyanine dye that is excluded from viable cells but preferentially stains the dead cell's DNA. […] Viable cells produce no appreciable increases in fluorescence. Therefore, the fluorescence signal produced by the binding interaction with dead cell DNA is proportional to cytotoxicity.
# The mixture of Hek293 cell suspension and reagents were dispensed at 600cells/6 ul/well in 1536-well tissue culture treated black solid bottom plates using a Multidrop dispenser. After the assay plates were incubated at a 37 C/5% CO2 incubator for 5 hours, 23 nL of compounds dissolved in DMSO, positive and negative controls was transferred to the assay plate by a pintool work station. The plates were incubated at 37 C for 40 hours. The fluorescence intensity were measured at 0h, 8h, 16h, 24h, 32h and 40h time points using ViewLux plate reader during compound treatment.
# % is set by controls: 0 for no effect and ±100 for the full control effect; potency is the fitted concentration of half-maximal effect.
Compound,Potency,cytotoxicity increase
CCCCCCCCCCn1cc[n+](CCCCCCCCCC)c1C,19.5 µM (active),–
COc1cc(/C=C/C(=O)O[C@H]2CC[C@]34C[C@]35CC[C@]3(C)[C@@H]([C@H](C)CCC=C(C)C)CC[C@@]3(C)[C@@H]5CC[C@H]4C2(C)C)ccc1O,–,-17.6% [at 35.3 µM]
CCCCCCCC/C=C/CCCCCCCC1=NCCN1CCO,24.5 µM (active),–
CCCCCCCCn1sc(Cl)c(Cl)c1=O,1.23 µM (active),–
COc1ccc(-c2ccc3cc(C(=O)O)ccc3c2)cc1C12CC3CC(CC(C3)C1)C2,–,11.3% [at 35.3 µM]
O=[N+]([O-])c1cc([N+](=O)[O-])c2ccc(S(=O)(=O)O)cc2c1O,–,-4.09%
CC(C)=CCOc1ccc(/C=C/C(=O)c2ccc(OCC=C(C)C)cc2OCC(=O)O)cc1,–,-2.05% [at 35.3 µM]
CCC(Cl)C(Cl)C(Cl)CC(Cl)C(Cl)C(C)Cl (stereo not given),–,0.955%
CCCCCCCCNC(C)C(O)c1ccc(SC(C)C)cc1 (stereo not given),16.9 µM (active),–
C=CC(=O)OCC(CO)(COCC(COC(=O)C=C)(COC(=O)C=C)COC(=O)C=C)COC(=O)C=C,43.1 µM (active),–
CC1=C(C(=O)OC(C)C)C(c2cccc([N+](=O)[O-])c2)C(C(=O)OC2CN(C(c3ccccc3)c3ccccc3)C2)=C(N)N1 (stereo not given),–,4.38% [at 35.3 µM]
O=C(c1ccc(F)cc1)C1CCN(CCn2c(=O)[nH]c3ccccc3c2=O)CC1,–,4.96% [at 35.3 µM]
COc1cc(-c2nc(NC(=O)c3cc4cc(C)cc(C)c4n3CC(=O)O)sc2CCC2CCCCC2)c(OC)cc1Cl,–,24.8%
Nc1ccc2c3c(cccc13)-c1ccccc1-2,44.1 µM (active),–
COc1ccc(C(=O)/C(Br)=C\C(=O)O)cc1,30.9 µM (active),–
CC[C@@]1(O)C(=O)OCc2c1cc1n(c2=O)Cc2cc3c(CN(C)C)c(O)ccc3nc2-1,23.9 µM (active),–
CCCCCCCCCCCCc1ccc(O)cc1,49 µM (active),–
C=CC(=O)OCC(CO)(COC(=O)C=C)COC(=O)C=C,15.5 µM (active),–
CC(NN)c1ccccc1 (stereo not given),–,-15.1% [at 15.8 µM]
CCCCCCCC[P+](CCCCCCCC)(CCCCCCCC)CCCCCCCC,4.87 µM (active),–

Compound,Potency,cytotoxicity increase
O=C(NOCC1CC1)c1ccc(F)c(F)c1Nc1ccc(I)cc1Cl,–,-5.13% [at 35.3 µM]
CCCN(CCC)c1c([N+](=O)[O-])cc(C(F)(F)F)c(N)c1[N+](=O)[O-],54.8 µM (active),–
CCc1cc(Cc2cc(CC)c(N)c(CC)c2)cc(CC)c1N,–,9.49%
NC(=O)N1C(=O)C(C(=O)c2cc(Cl)cs2)c2cc(F)c(Cl)cc21 (stereo not given),–,-5.89%
CSc1ccc(C(=O)c2[nH]c(=O)[nH]c2C)cc1,–,1.26% [at 35.3 µM]
COCCCC/C(=N\OCCN)c1ccc(C(F)(F)F)cc1,–,-0.145% [at 35.3 µM]
O=C1C=CC(=O)N1c1ccc(Cc2ccc(N3C(=O)C=CC3=O)cc2)cc1,19.5 µM (active),–
COC(=O)c1cc(Cl)ccc1OC,–,-3.41% [at 35.3 µM]
Cc1cc(O)c(C(C)(C)C)cc1Sc1cc(C(C)(C)C)c(O)cc1C,54.8 µM (active),–
CCOC(=O)O[C@H](C)OC(=O)c1ccc2c(c1)cc(C(=O)NC1CCN(C(C)C)CC1)n2Cc1cc(-c2ccc(Cl)s2)on1,18.2 µM (active),–
CC1=C(/C=C/C(C)=C/C=C/C(C)=C/C=O)C(C)(C)CCC1,38.7 µM (active),–
Cc1cc(O)c2ccccc2c1O,9.52 µM (active),–
C[C@H]1[C@H]2CC[C@H]3[C@@H]4CC=C5C[C@@H](N(C)C)CC[C@]5(C)[C@H]4CC[C@]23CN1C,–,2.49% [at 35.3 µM]
CCC(N)(CO)CO,–,-1.45%
C=C(C)C(=O)OCC(O)COc1ccc(C(C)(C)c2ccc(OCC(O)COC(=O)C(=C)C)cc2)cc1 (stereo not given),–,20.8%
Cc1ccc2oc(CN(Cc3ccccc3)C(=O)Nc3c(F)cc(F)cc3F)c(-c3ccc(Cl)cc3)c2c1,–,-2.71%
Oc1cc2ccccc2c2ccccc12,17.4 µM (active),–
Oc1cccc(-c2c3nc(c(-c4cccc(O)c4)c4ccc([nH]4)c(-c4cccc(O)c4)c4nc(c(-c5cccc(O)c5)c5ccc2[nH]5)CC4)C=C3)c1,–,0.674% [at 35.3 µM]
CNCc1cc(F)ccc1Oc1ccc(Cl)c(Cl)c1,49 µM (active),–
CCCCCCCCCCCC(=O)NCCCN(C)C,54.9 µM (active),–
